In PubChem BioAssay (NCI) one finds growth data, which are given here for 40 compounds.

Values joined by “and” are separate entries in the source; they are usually repeats but may differ in a detail not shown here. Equal entries are not always repeated. This is part of a sample that, as a whole, favours compounds with a hit. Of some 83,000 tested, about 20% had one in any assay.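 Plates (96-well) were seeded with cells, treated with compound at one concentration, and incubated for 48 hours before percent growth was determined.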 A number with no mark means an inactive call. Active and inactive are the calls of the source. The calls were made as follows: active = growth percent below 10; inactive = the rest.

For the assay, the system named is MDA-MB-468 breast. Briefly: NCI-60 one-dose screen, 48 h (100 = growth as untreated, 0 = no growth, -100 = all killed). The following applies: 10 µM unless noted.
Regarding `CC1CC=CCC1C1OCC(C)(C)CO1` (stereo not given), the growth is 105%. The value for `Cc1ccc2c(ccc3c[n+]4c5ccccc5ccc4n32)c1` was -56.3% (active); that for `COc1ccc(C2CC(c3ccc(OC)cc3OC)=NN2c2ccc(S(N)(=O)=O)cc2)cc1` (stereo not given) was 64.8%. The figure for `Cc1nn(Cc2ccccc2)cc1C(=O)Nc1sc2c(c1C(N)=O)CCC(=O)C2` is 47.2%; for `Brc1cccc(-n2ncc3c(Nc4ccc(-c5nnc(-c6ccccc6)o5)cc4)ncnc32)c1` it is 101%; for `FC(F)(F)c1cc(Nc2ccc3c(OCCCN4CCOCC4)cccc3n2)ccc1Cl` it is 38.3%. Take `Cc1ccc(C(=O)c2sc3nc4c(cc3c2N)CCCC4)c(C)c1`: the growth is 32.3%. The figure for `CCN(CC)CCCNc1cc(OC)cc2cccnc12` is 59%. The value for `CC1(C)CC(=O)c2cc3c(N)c(C(=O)Nc4ccc(Cl)cc4)sc3nc2C1` was 110%; that for `Cn1c(=O)n(-c2ccc(C(C)(C)C#N)cc2)c2c3cc(-c4cnc5ccccc5c4)ccc3ncc21` was -24.6% (active) and -48.4% (active); that for `CC1(CO)CCCC1NCCNC1CCCC1(C)CO` (stereo not given) was 104% and 95.5%.

Consider `Clc1ccc(C(/C=C/c2sc(Cl)nc2Cl)=N/Nc2cc(Cl)cc(Cl)c2)cc1`, for which the growth is 107%.

On to `CSC(SC)=C(C#N)c1nc2ccccc2s1`, for which the growth is 43.8%. The value for `CC1=C(C(=O)Nc2ccc(F)cc2)C(c2ccc(C)cc2)C2=C(CC(C)(C)CC2=O)N1` (stereo not given) was 84.7%; that for `COc1cc(-c2nn(-c3cccc(NC(=O)Nc4ccc(Cl)c(C(F)(F)F)c4)c3)cc2-c2ccncc2)ccc1Cl` was -7.22% (active); that for `CCCS(=O)(=O)Nc1ccc(F)c(C(=O)c2c[nH]c3ncc(-c4ccc(Cl)cc4)cc23)c1F` was 39.3%. On to `COc1ccc(C2CC(c3ccc4ccccc4c3)=NN2c2nc(O)c(C3=c4cc(Cl)ccc4=NC3=O)s2)cc1` (stereo not given), for which the growth was -73.9% (active).

With `O=C1c2cc(S(=O)(=O)O)ccc2C(=O)c2c1cccc2[N+](=O)[O-]`, the growth was 114%. The value for `Cc1nc(N)nc(N[C@@H](C)c2nc3cccc(NCc4ccc(C(=O)NO)cc4)c3c(=O)n2-c2ccccc2)n1` was -5.1% (active); that for `CN1C(=O)CCC(N2C(=O)c3cccc(NCCOCCOCCNC(=O)c4cc5c(o4)C(=O)c4ccccc4C5=O)c3C2=O)C1=O` (stereo not given) was -28.3% (active); that for `C[C@]12C=CC(=O)C=C1CCC1C2[C@@H](O)C[C@@]2(C)C1CC[C@]2(O)C(=O)COC(=O)CCC(=O)O` (stereo not given in full) was 115%. The value for `O=C(Nc1ccc(Nc2ccncc2)cc1)c1ccc([N+](=O)[O-])cc1` was -28.1% (active). Turning to `Fc1ccc(Nc2ncnc3ccc(-c4cnc5[nH]ccc5c4)cc23)cc1Cl`, the growth was -29.7% (active). The value for `CC(=O)c1c(C)nc2ccccc2c1/C=C/c1cccc(C)c1` was 28.5%. The value for `O=[N+]([O-])c1ccc(OCCO)cc1` was 120%; that for `O=C1Nc2cc(OC(F)(F)F)ccc2Oc2ccc(-c3ccnc(N4CCNCC4)c3)cc21` was -79.4% (active); that for `Nc1nc(N)c2c(n1)NC(c1cccc(Nc3ccnc4cc(C(F)(F)F)ccc34)c1)CC(c1ccc(F)cc1)=N2` (stereo not given) was 18%. The figure for `O=C(O)CCCCSc1ncnc2nc[nH]c12` is 96%; for `CCCCCCCCCCCCCCCCCCNC(=O)[C@H]1CSC(c2ccc(F)c(OC)c2)N1` (stereo not given in full) it is 44.1%; for `CCc1ccc(-c2ccc(-n3nc(C)c4c(N)nc(Cc5ccccc5)nc43)cc2)cc1` it is 38.9%. For the compound `CCc1ccc(CCCC(=O)O)cc1`, the growth is 107%.

Regarding `C=CCn1c(SCC(=O)Nc2ccc(C(=O)/C=C/c3cc(OC)c(OC)c(OC)c3)cc2)nnc1-c1cc(-c2ccc(S(N)(=O)=O)cc2)nc2ccccc12`, the growth was 89.3%. For the compound `COc1cc(/C=C/c2cc(/C=C/c3ccc(O)c(OC)c3)n(-c3c(C)cccc3C)c(=O)n2)ccc1O`, the growth was -16.4% (active).

As for `O=C(CNc1ccc(Cl)cc1)Nc1ccc(-c2nc3ccccc3s2)cc1`, the growth was -11.2% (active). Turning to `Clc1ccc2[nH]cc(-c3nn4cc(-c5ccncc5)nc4s3)c2c1`, the growth was 42.4%. The figure for `COc1cccc(/C=N/NC(=O)c2ccccc2Nc2ccnc(C(F)(F)F)c2)c1O` is -19.6% (active); for `NS(=O)(=O)c1cccc(Nc2nc(SCC(=O)c3ccc([N+](=O)[O-])cc3)nc3ccccc23)c1` it is 0.252% (active); for `C=C1C(=O)O[C@H]2[C@H]1CC/C(COC(=O)NCc1c[nH]c3ccc(OC)cc13)=C\CC[C@@]1(C)O[C@@H]21` it is -27.8% (active). In the case of `O=C1c2cc(Br)ccc2Oc2cc([N+](=O)[O-])ccc2N1c1ccc(I)cc1F`, the growth is 105%. In the case of `C=C1[C@@H](O)C[C@H]2C(C)(C)C[C@H](Cl)C[C@]2(C)[C@H]1C[C@H](O)[C@H]1CC(=O)NC1=O`, the growth is -47.5% (active).
